# POLB inh – inhibitors of human DNA polymerase beta. P06746. Pol beta primer extension/strand displacement, fluorescence kinetic. Potency, µM (top dose mostly 114 µM), for inactives: at the top dose activity change, negative = inhibition, usual class: inhibitors. hit rate 1.3% among 340,000; also: potency is read from the fitted curve at half-maximal effect; % is scaled to controls: 0 for no effect and ±100 for the full control effect
#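 Values derive from four-parameter Hill fits of normalized kinetic data: reads at 0 and 10 min following addition of 50 nM substrate to 10 nM Pol beta preincubated 15 min with compound.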
# POLI inh – inhibitors of human DNA polymerase iota | hit rate 1% among 390,000 | Pol iota fluorescent replication assay, 10 min | Potency, µM (highest dose often 115 µM), for the others: at the highest dose activity, negative = inhibition, hits mostly inhibitors; also: potency is read from the fitted curve at half-maximal effect
#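 Fluorescent replication assay read twice, at 0 min and 10 min after adding 50 nM (final) substrate. Enzyme (10 nM) and compounds were first incubated 15 min at room temperature; enzyme-free buffer wells were negative controls.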
# WRN helicase inh – blocks human WRN helicase | Q14191 | WRN helicase unwinding, fluorescent forked duplex, kinetic | Potency, µM (doses to about 114 µM), for the others: top-dose activity change, negative = inhibition, hits mostly inhibitors | hit rate 0.46% among 360,000 | AID 651768; also: potency is read from the fitted curve at half-maximal effect; % is scaled to controls: 0 for no effect and ±100 for the full control effect; nearly all actives have a fitted effect of over 55% in size
#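 WRN at 20 nM final was preincubated with compound for 15 min at room temperature; reaction started with 100 nM forked duplex oligonucleotide carrying fluorophore and quencher plus 2 mM ATP (final). Unwinding followed kinetically by red fluorescence (ex 525/em 598 nm).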
# Pol kappa inh – blocks human DNA polymerase kappa activity. hit rate 0.53% among 400,000. AID 588579. Potency, µM (titrated, usually from 107 µM), for inactives: top-dose activity, negative = inhibition, actives largely listed as inhibitors. purified Pol kappa, fluorescent DNA synthesis assay, 10 min; also: potency is read from the fitted curve at half-maximal effect; % is scaled to controls: 0 for no effect and ±100 for the full control effect
# Target sequence (Q9UBT6 whole entry, looked up): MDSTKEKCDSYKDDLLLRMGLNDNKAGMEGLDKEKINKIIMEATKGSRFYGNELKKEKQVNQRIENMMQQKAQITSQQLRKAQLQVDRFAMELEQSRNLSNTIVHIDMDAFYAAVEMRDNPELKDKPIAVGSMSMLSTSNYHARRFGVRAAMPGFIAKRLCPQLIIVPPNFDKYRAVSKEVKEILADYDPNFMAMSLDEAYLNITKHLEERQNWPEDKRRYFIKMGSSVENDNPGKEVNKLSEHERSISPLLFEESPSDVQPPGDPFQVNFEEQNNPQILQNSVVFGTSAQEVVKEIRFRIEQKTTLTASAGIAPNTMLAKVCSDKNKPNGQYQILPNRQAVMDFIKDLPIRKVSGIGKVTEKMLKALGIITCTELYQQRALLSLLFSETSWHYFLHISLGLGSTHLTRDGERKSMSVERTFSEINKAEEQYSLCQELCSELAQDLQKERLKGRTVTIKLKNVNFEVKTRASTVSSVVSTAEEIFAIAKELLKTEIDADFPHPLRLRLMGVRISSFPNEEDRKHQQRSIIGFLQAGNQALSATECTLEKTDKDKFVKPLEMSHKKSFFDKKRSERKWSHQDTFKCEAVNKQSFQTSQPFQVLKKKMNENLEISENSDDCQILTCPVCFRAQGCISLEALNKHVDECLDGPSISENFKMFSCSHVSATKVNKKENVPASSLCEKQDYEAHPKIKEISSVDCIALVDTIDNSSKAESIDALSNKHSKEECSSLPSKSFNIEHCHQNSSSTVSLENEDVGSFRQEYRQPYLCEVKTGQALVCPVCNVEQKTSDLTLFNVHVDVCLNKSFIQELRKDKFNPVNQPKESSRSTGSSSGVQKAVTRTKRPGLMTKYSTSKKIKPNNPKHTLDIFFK
#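 10 nM Pol kappa preincubated 15 min at room temperature with compounds, then reaction started with substrate at 50 nM final. Fluorescence read kinetically at 0 and 10 min; buffer-only wells served as negative control.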
# POLH inh – inhibitors of human DNA polymerase eta; recombinant Pol eta, fluorescent DNA replication assay; Potency, µM (top dose mostly 114 µM), inactives show at the highest dose activity change, negative = inhibition, actives largely listed as inhibitors; hit rate 1.2% among 390,000; AID 588591; also: potency is read from the fitted curve at half-maximal effect; % is scaled to controls: 0 for no effect and ±100 for the full control effect
#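 Fluorescent replication assay: 50 nM final substrate added after a 15 min room-temperature compound preincubation with 10 nM enzyme. Signal taken at 0 min and again at 10 min.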
# PI5P4Ka inh – inhibitors of human PI5P4K alpha | P48426 | PI5P4Kalpha enzyme, ADP-Glo luminescence, 60 min; stronger effect = lower value | max response, % | hit rate 1.2% among 330,000; active = max response of -50% or lower; inconclusive = between -30% and -50%; inactive = -30% or higher; also: value at the top dose of about 77 µM; % is scaled to controls: 0 for no effect and ±100 for the full control effect
#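 Luminescence from ADP-Glo served as readout of PI5P4Kalpha activity in a qHTS format. Reaction: enzyme, substrate, compound, ATP at 5 microM final, 60 min at RT.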
# * marks the source's active call; other numbers are inactive results; ? = inconclusive; / = no result shown; ! = not confirmed by another sample; [ ] = dose if it differs, or a comment. Sampled rows, rich in hits. Any-hit rate of the full collection: about 2.8%. Unless noted, calls follow the shape of the dose curve; as a rule, active = well fitted curve in the direction sought with a large enough effect; inconclusive = small, poorly fitted or top-dose-only effect, or another doubt; inactive = no such curve, though single readings can be large; an effect the other way counts as inactive or inconclusive.
SMILES,POLB inh,POLI inh,WRN helicase inh,Pol kappa inh,POLH inh,PI5P4Ka inh
CC(C)Oc1ccc(CNC(=O)c2cnc3sc(N4CCCCC4)nn3c2=O)cc1,0%,20%,/,1%,-9%,/
CC(C)(O)c1ccc2c(c1)CCC1C(C)(C(=O)O)CCCC21C (stereo not given),40µM*,?,-11%,-39%,?,-17
O=C1OC(c2ccc(Cl)cc2)=N/C1=C\C=C\c1ccco1,28µM*,?,-13%,?,18%,-1
O=C(Nc1ccccc1C(=O)NC1CC1)c1ccc([N+](=O)[O-])o1,/,50µM*,-35%,-35%,32µM*,?
Cc1ccc(-c2cc(C(=O)N/N=C/c3ccccc3)n[nH]2)o1,?,12%,4%,0%,-2%,-1
CCNc1nc(NCC)n2c(SCC(=O)Nc3ccccc3C(F)(F)F)nnc2n1,/,79µM*,2%[11.6 µM],?,?,-16
Cc1sc(-n2c(C)cc(C=O)c2C)c(C(=O)O)c1C,?,35µM*,-25%,-25%,50µM*,/
CC(Oc1ccccc1)C(=O)N1CCN(Cc2cc(=O)n3nc(-c4ccccc4Cl)sc3n2)CC1 (stereo not given),40%,-1%,/,-13%[60.1 µM],-2%,/
Cc1ccc(NC(=O)N2CCc3c([nH]c4ccccc34)C2c2ccccc2F)c(Cl)c1 (stereo not given),-3%,-9%,/,2%,5%,/
Cc1ccc(CCNC(=O)CN2CCN(Cc3ccc(Cl)cc3)C2=O)cc1,-2%,8%,/,-19%,-16%,/
Cc1c(O)c2c(c(C(=O)/C=C/c3ccccc3)c1O)OC(C)(C)C=C2,/,-24%,/,-20%,/,/
COCOc1cc(O)c2c(=O)c(OCOC)c(-c3ccc(OCOC)c(OCOC)c3)oc2c1,/,?,-12%,79µM*,?,0
Cc1cc(=O)oc2cc(OCC(=O)N3CCCc4ccccc43)ccc12,-2%,11%,-6%,4%,-7%,-2
Cc1ccc(/C=C/C(=O)O)cc1S(=O)(=O)N1CCCc2ccccc21,3%,-5%,-5%,-19%,3%,-90*
COc1ccc(/C=C2\N=C(SC)SC2=O)cc1OC,4%,-13%,-1%,-10%,-17%,16
S=C(Nc1ccccn1)c1ccccn1,-3%,4%,?,-8%,-13%,-95*
COc1ccc(S(=O)(=O)N2CCOCC2)cc1NC(=O)COC(=O)c1ccc([N+](=O)[O-])s1,/,89µM*,-13%[11.6 µM],-24%,?,19
O=C(NCCC1=CCCCC1)c1ccc2c(c1)N(Cc1ccccc1F)C(=O)c1ccccc1S2=O (stereo not given),10%,26%,/,-4%,-21%,/
COc1cc2nc(N3CCN(C)CC3)nc(NC3CCN(Cc4ccccc4)CC3)c2cc1OC,/,-12%,/,-17%,/,/
Cc1c(-c2nsc(NC(=O)c3cccs3)n2)nnn1-c1ccc(Br)cc1,3.2µM*,?,/,-21%,?,/
Cc1ccc(Nc2n[nH]c(=S)s2)cc1F,/,-3%,?,-10%,-11%,-76*
CCOc1cc(/C=C2/C(=N)N3N=C(CC)SC3=NC2=O)ccc1OC(=O)c1ccco1,-8%,?,?,-11%,-4%,-25
COc1ccc(NS(=O)(=O)c2ccc3c(c2)CCCN3C(=O)C2CCC2)cc1OC,-3%,11%,/,-4%[60.1 µM],-22%,/
C#CCOCCOCCOCCNc1nc(N2CCN(C(=O)CCCCCCCCCCNC(=O)Cn3cc(CCCCCN)nn3)CC2)nc(N2CCN(C(=O)CCCCCCCCCCNC(=O)[C@H](CO)n3cc(CCCCCN)nn3)CC2)n1,/,?,79µM*,3%,-17%,-58*
Cc1ccc(Cn2c(CCNC(=O)C(C)C)nc3ccccc32)cc1,-1%,7%,/,-6%,-9%,/
SMILES,POLB inh,POLI inh,WRN helicase inh,Pol kappa inh,POLH inh,PI5P4Ka inh
COc1ccc2c(C)cc(SCC(=O)c3ccc4c(c3)OCO4)nc2c1,50µM*,-16%[58.9 µM],-8%,-6%,-14%,/
O=C(Nc1ccc(-n2nncc2-c2ccco2)cc1)c1cc2ccccc2oc1=O,28µM*,11µM*,50µM*,5.6µM*,89µM*,/
CC(C)Cc1ccc(S(=O)(=O)N2CCC(c3ccncc3)CC2)cc1,-21%,-28%,/,-3%[60.1 µM],-19%,/
O=C(CN1C(=O)S/C(=C/c2cccn2-c2ccc(O)cc2)C1=O)N1CCCC1,9%,-8%,1%,-3%,-9%,2
CNc1ccccc(C(=O)/C=C/c2ccccc2OC)c1=O,50µM*,?,?,-17%,14µM*,?
COc1ccccc1C(=O)Nc1ccccc1C(=O)OCc1cc(=O)n2ccsc2n1,14%,-1%,/,-8%[60.1 µM],-9%,/
CCn1cc(C(=O)NC(=S)Nc2ccccc2Br)cn1,1%,21%,0%,1%,-15%,-60*
CCOc1ccc(C2C(C(=O)Nc3ccccc3)=C(C)N=c3s/c(=C/c4cccc(OCC(=O)O)c4)c(=O)n32)cc1 (stereo not given),-28%,?,?,-11%,?,-22
COc1ccc2ccccc2c1/C=N/Nc1ccc(Cl)c(C(=O)O)c1,4%,?,-30%,?,45µM*,-28
COc1cc(-c2c(C#N)c(=O)[nH]c3c2c(C)nn3-c2ccccc2)ccc1O,22%,19%,?,-3%,5%,-63*
CC(=O)C(Sc1nn(C)c(=S)s1)C(=O)Nc1ccccc1 (stereo not given),-1%,11%,-21%,1%,-7%,-83*
O=C(NCc1ccc(F)cc1)C(=O)NCC(c1ccco1)S(=O)(=O)c1cccs1 (stereo not given),5%,3%,/,0%[60.1 µM],-18%,/
Cc1cccc(-c2nc3cc(NC(=O)COc4ccccc4F)ccc3o2)c1,4%,5%,/,4%,/,/
CCCN1CCN(c2ncnc3sc(C(=O)Nc4ccc(N(CC)CC)cc4C)c(C)c23)CC1,7%,-10%,/,-14%[60.1 µM],-9%,/
Clc1nssc1=Nc1ccccc1,-1%,87%,?,6%,14%,-57*
CCCOc1ccc(C2c3c(oc4ccccc4c3=O)C(=O)N2c2nc(C)c(C(=O)OCC)s2)cc1 (stereo not given),3%,18%,/,-5%,-4%,/
O=Cc1ccnc2ccccc12,/,7%,/,-19%,/,/
CCCCOc1ccc(C2OC34CCCCC3C(C#N)(C#N)C2(C#N)C(=N)O4)cc1 (stereo not given),1%,16µM*,?,-34%,?,-25
CC(=O)Oc1c2occc2cc2ccc(=O)oc12,50µM*,?,-28%,?,?,0
COc1cc(/C=C2\S/C(=N/S(=O)(=O)c3ccccc3)NC2=O)c([N+](=O)[O-])cc1OC,21%,?,?,-30%,22µM*,-55*
CCOC(=O)c1sc(N2C(=O)C(O)=C(C(=O)c3ccco3)C2c2ccc([N+](=O)[O-])cc2)nc1C (stereo not given),/,2%,-9%,-4%,?,-80*

# Assay outcomes (PubChem BioAssay)
